{"source": "PubChem BioAssay AID1117294", "about": "(Broad Institute, 2014)", "experiment": "cervical carcinoma cell viability loss – CellTiter-Glo luminescence, dry powder, set 3, cytotoxicity control, dose response (AID 1117294)", "conditions": "HeLa viability, ATP luminescence (CellTiter-Glo), 72 h", "note": "Unmarked numbers belong to inactive results.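 How the source made its calls: active means Lowers HeLa cell ATP signal, with fitted half-maximal potency at most twice the top tested dose in every run; inconclusive means runs disagree, or fits flat mid-range or poor; inactive means every run inactive, including signal rising.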"}
{"smiles": "COc1ccc(C(=O)O)cc1S(=O)(=O)Nc1cccc(N2CCCCC2)c1C(F)(F)F", "values": [{"measurement": "max activity", "result": 15.2, "unit": "%"}]}
{"smiles": "O=S(=O)(O)c1ccc(N2N=C(c3ccccc3)CC2c2ccccc2)cc1", "note": "(stereo not drawn)", "values": [{"measurement": "max activity", "setting": "at 0.0015 µM", "result": -32.4, "unit": "%"}]}
{"smiles": "COc1ccc(C(=O)O)cc1S(=O)(=O)Nc1cc(C(F)(F)F)ccc1N1CCOCC1", "values": [{"measurement": "max activity", "setting": "at 0.003 µM", "result": -16.9, "unit": "%"}]}
{"smiles": "COc1ccc(C(=O)O)cc1S(=O)(=O)Nc1cc(C(F)(F)F)ccc1N1CCCCC1", "values": [{"measurement": "max activity", "setting": "at 0.0235 µM", "result": -13.4, "unit": "%"}, {"measurement": "max activity", "setting": "at 12 µM", "result": -15.9, "unit": "%"}]}
{"smiles": "COc1ccc(C(=O)O)cc1S(=O)(=O)Nc1cc(C(F)(F)F)ccc1N(C)C", "values": [{"measurement": "max activity", "setting": "at 6 µM", "result": -19, "unit": "%"}]}
{"smiles": "COc1ccc(C(=O)O)cc1S(=O)(=O)N1CCN(c2ccc(C(F)(F)F)cc2N)CC1", "values": [{"measurement": "max activity", "setting": "at 12 µM", "result": -20.1, "unit": "%"}]}
{"smiles": "COc1ccc(C(=O)Nc2cccc(C(F)(F)F)c2)cc1S(=O)(=O)O", "values": [{"measurement": "max activity", "setting": "at 26 µM", "result": -20.5, "unit": "%"}]}
